Data published in PubChem BioAssay AID1159580 (chemical genetic matrix, 2015).
The whole screen tested about 5,500 compounds, of which about 2,000 (36%) were called active. About 18% were inconclusive and are not listed. Rule as the data show it: active = normalized growth mostly below about 0.91 (no sharp cut-off); inconclusive = no clear call, values can overlap the other calls; inactive = mostly above about 0.92. The list shows a part of the results.

Assay: chemical genetic growth profiling, strain panel (AID 1159580);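 also: tested at 20 µM; growth read once vehicle control cultures reached saturation at 30 °C; 1 = growth at the plate median or of vehicle wells; lower values mean less growth of the strain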
Settings: S. cerevisiae deletion strains, growth OD

Measured: normalized growth

NC(=O)c1ccccc1
inactive: locus YAL040C, strain CLN3, active compounds read low 0.923 | locus YCL061C, strain MRC1 (second series), active compounds read low 1.01 | locus YER002W, strain NOP16, active compounds read low 0.988 | locus YGR078C, strain PAC10, active compounds read low 0.997 | locus YGR229C, strain SMI1, active compounds read low 1.04 | locus YNL153C, strain GIM3, active compounds read low 1.01 | locus YNL175C, strain NOP13, active compounds read low 0.972 | locus YNL197C, strain WHI3, active compounds read low 0.979 | locus YNL224C, strain SQS1, active compounds read low 0.997 | locus YOR083W, strain WHI5 (second series), active compounds read low 0.952
